Laboratory results reported in the supplement of paper PMC4723716.
Over roughly 3,600 compounds, “viability index relative to DMSO control” has its median near 0.81; the lowest 2% begin near 0.13. Only a selection was taken, and the lowest values are over-represented in it overall.

These compounds were tested on Plasmodium falciparum NF54 stage V gametocytes (assay: viability index relative to DMSO control (fraction); higher = less gametocyte killing). Details: 1.25 µM, incubation time: 72 h.
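Also: Saponin-lysis sexual stage assay in serum-free medium: MitoTracker Red CMXRos staining plus saponin, high-content imaging, particle count per well divided by plate mean of DMSO wells.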

| SMILES | viability index |
| --- | --- |
| C=CC1CN2CCC1CC2C(OC(=O)c1ccco1)c1ccnc2ccccc12 (stereo not given) | 0.46 |
| C=CC1CN2CCC1C(C(O)c1ccnc3ccc(OC)cc13)C2 (stereo not given) | 0.411 |
| CC(C)N1CC=C(c2c[nH]c3ccccc23)CC1 | 0.887 |
| OC1(c2ccc(Cl)c(C(F)(F)F)c2)CCN(CCOC2c3ccccc3CSc3ccc(Cl)cc32)CC1 (stereo not given) | 0.589 |
| Cc1c2ccccc2c(C)c2ccccc12 | 1.04 |
| O=C(Cn1c2ccccc2c(=O)c2ccccc21)Nc1ccc(Cl)cc1C(=O)c1ccccc1 | 0.781 |
| CN1CCN(c2ccc(NC(=O)Oc3ccccc3)cc2)CC1 | 0.798 |
| NC(=O)CN1CC(O)CC1=O (stereo not given) | 0.0308 |
| CC(C)NC(=O)c1cn(Cc2ccccc2)cc(C(=O)NCCc2nc3ccccc3[nH]2)c1=O | 0.942 |
| N#CC1=C(N)Oc2c(c(=O)oc3ccccc23)C1c1ccoc1 (stereo not given) | 1.08 |
| O=c1cccc2n1CC1CC2CN(Cc2cccc(O)c2)C1 (stereo not given) | 0.898 |
| Cc1ccc(-n2c(C)c(C(=O)c3ccccc3)c3cc(O)ccc32)cc1 | 1.24 |
| COc1ccc(CC2NCC(O)C2OC(C)=O)cc1 (stereo not given) | 0 |
| COc1ccc(-c2ccc(C=C3C(=O)NC(=S)NC3=O)o2)cc1Cl | 0.866 |
| Oc1ccccc1C=Nc1ccccc1[Te]c1ccccc1N=Cc1ccccc1O | 0.0513 |
